Data on 52 compounds can be found in ChEMBL document CHEMBL4888484, “Replenishing the malaria drug discovery pipeline: Screening and hit evaluation of the MMV Hit Generation Library 1 (HGL1) against asexual blood stage Plasmodium falciparum ,using a nano luciferase reporter read-out” (2022).

In all, about 150,000 compounds went through this assay and about 540 (0.36%) showed an effect of 50% or more. This is one part of a sample in which strong results are shown more often than they occur.

In this test the test system is Plasmodium falciparum. As to the kind of experiment: Primary screen in NF54 nanoGlo assay, in single point, at 2uM, 72h; a lower Z score goes with more inhibition. It counts as functional, Erythrocyte. The conditions noted are these: timepoint 72 hour.
For `O=S(=O)(Cc1ccc(OC(F)(F)F)cc1)Nc1cccnc1-n1cccn1`, the “% Inhibition” value is on record as 2% and the Z score is given as -0.39.

For `O=C(Cc1n[nH]c(=O)c2ccccc12)N[C@H]1CCCc2c1[nH]c1c(Cl)cccc21`, the “% Inhibition” value is on record as 3% and the Z score was found to be -0.39.

Take `CC(C)Oc1ccccc1[C@H]1Nc2ccccc2C(c2ccccc2)(c2ccccc2)O1`: the “% Inhibition” value is -1% and the Z score worked out at 0.21.

As to `COc1cccc(S(=O)(=O)N2CCC(c3cc(N)on3)CC2)c1`, the “% Inhibition” value came to 19% and the Z score is given as -2.95.

Turning to `CCOc1cc(C(=O)Nc2ccc3nc4c(c(Nc5ccc(OC)c(OC)c5)c3c2)CCCC4)cc(OCC)c1OCC`, the “% Inhibition” value amounted to 93% and the Z score was -11.16.

In the case of `O=C1CN(Cc2nc(-c3ccccc3)nn2C2CCCCC2)CCN1`, the “% Inhibition” value is reported as -7% and the Z score is 1.19.

Consider `CN(C)C(=NCCC1CCCC1)N(C)C`, for which the “% Inhibition” value is reported as -7% and the Z score is 0.94.

As for `CCc1ccc(-c2cnc3ccccc3n2)cc1NC(=O)[C@@H](NS(=O)(=O)c1ccccc1)C(C)C`, the “% Inhibition” value is 4% and the Z score worked out at -0.61.

For `Cc1nc(C(F)(F)F)c(CN(C)C[C@H]2CCOC2)s1`, the “% Inhibition” value was -8% and the Z score is recorded as 1.25.

`CCCN1C(=O)c2ccccc2N2C(=O)CC[C@@]12C(=O)Nc1cccc(NC(C)=O)c1`: the “% Inhibition” value is 8% and the Z score came out at -1.31.

Consider `CC(=O)N[C@H]1CCN(S(=O)(=O)c2sccc2Cl)C1`, for which the “% Inhibition” value is 0% and the Z score is on record as -0.08.

Take `CCCCN1C(=O)[C@](NS(=O)(=O)c2ccc(NC(C)=O)cc2)(C(F)(F)F)C(C(C)=O)=C1C`: the “% Inhibition” value is given as -7% and the Z score amounted to 0.92.

Consider `Cc1nccn1CCNC(=O)c1cc2cccc(Cl)c2n1C`, for which the “% Inhibition” value is given as -16% and the Z score is listed as 1.43.

On to `COC[C@@H]1[C@H](C(=O)Nc2cc(OC)ccc2OC)CCC(=O)N1C`, for which the “% Inhibition” value came out at -12% and the Z score is reported as 1.42.

As for `Cc1ccccc1NC(=O)[C@H]1c2cccc[n+]2CC(=O)N1c1ccc2c(c1)OCO2`, the “% Inhibition” value is -9% and the Z score was 1.37.

Consider `Cc1cc(C)nc(NC[C@H]2CCCO2)n1`, for which the “% Inhibition” value is -5% and the Z score stood at 0.64.

Regarding `Cc1ccc(-c2nccn3cc(C(=O)N4CCCCC4)nc23)cc1`, the “% Inhibition” value is -2% and the Z score was 0.32.

Regarding `COc1ccc(Cl)cc1CNCCN(C)C`, the “% Inhibition” value was -7% and the Z score is given as 0.59.

Consider `Oc1c2c(nc3ccccc13)CCCCC2`, for which the “% Inhibition” value was 25% and the Z score was determined as -3.15.

On to `CCOC(=O)N1CCC(C)(CN2CCS(=O)(=O)C[C@@H](C)C2)CC1`, for which the “% Inhibition” value is reported as -13% and the Z score came to 1.46.

`Cn1n[n+](CCCCC(Cl)(Cl)Cl)c2ccccc21`: the “% Inhibition” value is given as 65% and the Z score is reported as -4.82.

As to `Cc1ccc(O)c(CNCC2(c3ccccc3Cl)CCOCC2)n1`, the “% Inhibition” value came out at 98% and the Z score was -10.48.

Take `CCOC1CC(N(C)S(=O)(=O)c2cnc(C)s2)C12CCC2` (centres undefined): the “% Inhibition” value is -5% and the Z score came to 0.63.

As for `Cn1nc(-c2nc(-c3ccc(F)cc3)no2)c2c1CCN(C(=O)c1cccc(Cl)c1)C2`, the “% Inhibition” value came to 66% and the Z score is reported as -7.55.

In the case of `CCCN(CCC)C(=O)CN1CCN(Cc2ccc3c(c2)CCO3)CC1`, the “% Inhibition” value amounted to -11% and the Z score is recorded as 1.43.

Take `CC(C)c1nc(O)cc(CN2CCCCC2)n1`: the “% Inhibition” value is reported as 33% and the Z score amounted to 1.16.

With `O=C(O)CN1CCC[C@H](c2nc(-c3ccccc3)c[nH]2)C1`, the “% Inhibition” value was -8% and the Z score is reported as 0.94.

For the compound `CC(C)[C@H](NC(=O)[C@H](Cc1ccccc1)n1cnnn1)c1nc2ccccc2[nH]1`, the “% Inhibition” value is -15% and the Z score stood at 1.85.

As for `Cn1cnc2c(NCC(=O)N3CCN(c4ccccc4)CC3)ncnc21`, the “% Inhibition” value was -1% and the Z score is 0.15.

`Cc1ccc(NC(=O)N2CCC(C(NC(=O)c3ccccc3)C(=O)N3CCCCC3C)CC2)cc1` (centres undefined): the “% Inhibition” value stood at 70% and the Z score is listed as 0.76.

Take `COc1ccc(CC(=O)N2CCCS(=O)(=O)C[C@H]2C2CC2)nc1`: the “% Inhibition” value amounted to -1% and the Z score is 0.08.

On to `CCNC(=O)c1cc(NCCc2nccn2Cc2ccccc2)ccn1`, for which the “% Inhibition” value was -9% and the Z score came to 0.95.

Take `CCN(Cc1nc(C(N)=O)no1)Cc1c(F)cccc1Cl`: the “% Inhibition” value is -6% and the Z score turned out to be 1.04.

Consider `N#Cc1nc2c(C#N)c(N)n(CCc3ccccc3)c2nc1C#N`, for which the “% Inhibition” value is 88% and the Z score is reported as -11.87.

Take `COc1cc(CN2C(=O)C(C)C(C)C2=O)ccn1` (centres undefined): the “% Inhibition” value is on record as -12% and the Z score turned out to be 1.96.

As to `CCCCN(CC)C(=O)Nc1cc(Cl)c(OC)cc1OC`, the “% Inhibition” value came to 1% and the Z score is on record as -0.07.

As to `CCOc1ccc(Cl)cc1-c1cc(C)n[nH]c1=O`, the “% Inhibition” value was -8% and the Z score is 1.52.

For the compound `COc1ccc(Cn2c(C)c(C3=CCN(S(=O)(=O)c4cc(C)c(C)cc4C)CC3)c3ccccc32)cc1`, the “% Inhibition” value came to 0% and the Z score is reported as 0.05.

Consider `c1cc(-c2nc3cc4ccccc4cc3[nH]2)nc(-c2nc3cc4ccccc4cc3[nH]2)c1`, for which the “% Inhibition” value was found to be 100% and the Z score is -18.05.

In the case of `Cc1cc(C(=O)NC2(c3ncccn3)CCOCC2)c(C)s1`, the “% Inhibition” value is listed as -4% and the Z score is on record as 0.7.

With `Cc1[nH]c2ncnc(NC(=O)c3cccc(S(=O)(=O)NC4CC4)c3)c2c1C`, the “% Inhibition” value is recorded as -21% and the Z score is listed as 3.01.

As for `Cc1cc(CN(C)c2ccnc3cc(Br)cnc23)no1`, the “% Inhibition” value is reported as 12% and the Z score was found to be -0.99.

For the compound `Fc1ccccc1N1CCN(C2CCN(Cc3c[nH]c4ccccc34)CC2)CC1`, the “% Inhibition” value is listed as 67% and the Z score is -0.71.

With `Cc1c(-c2cnn(C)c2)cc(C#N)n1C(F)F`, the “% Inhibition” value is reported as -7% and the Z score was 1.32.

Turning to `CC1CCN(c2nccnc2Oc2ccc(C(=O)N3CCN(c4ccccc4Cl)CC3)cc2)CC1`, the “% Inhibition” value is recorded as 11% and the Z score amounted to -1.7.

Take `CC(C)Cn1c(CC2(CC(=O)NC3CCOCC3)CCCC2)nc2cccnc21`: the “% Inhibition” value is -12% and the Z score amounted to 1.81.

Take `CCOC(=O)NCCC(=O)NCCC[C@H]1CCCCO1`: the “% Inhibition” value is -4% and the Z score was 0.49.

As for `CN(C)c1ncc(CN[C@H]2[C@H](c3ccccc3)C2(C)C)cn1`, the “% Inhibition” value is on record as 10% and the Z score was -1.13.

As for `Cc1ccncc1C(=O)N1CCC(CCn2c(C)cnc2C2CC2)CC1`, the “% Inhibition” value is -3% and the Z score was found to be 0.37.

Take `Oc1ccccc1CNc1cccc2c[nH]nc12`: the “% Inhibition” value was -4% and the Z score amounted to 0.68.

`CC(C)(C)C1CCC(O)(CNC(=O)NC2CCC(O)CC2)CC1` (centres undefined): the “% Inhibition” value was 0% and the Z score came out at -0.1.

Take `Cc1cc(C(=O)N[C@@H](C)c2nc(-c3cccnc3)cs2)cc(O)n1`: the “% Inhibition” value was 51% and the Z score is given as -3.53.
